The record followed here is ChEMBL document CHEMBL2218924, “A broad activity screen in support of a chemogenomic map for kinase signalling research and drug discovery” (Biochem J, 2013).

Assay [1] addresses Death-associated protein kinase 1 (Homo sapiens) (UniProt P53355). To be noted: at 1 µM.
Assay [2] shares this target. To be noted: at 10 µM.
Assay [3] concerns the target T1, Dual specificity tyrosine-phosphorylation-regulated kinase 2 (Homo sapiens) (UniProt Q92630).
T1 sequence (whole entry): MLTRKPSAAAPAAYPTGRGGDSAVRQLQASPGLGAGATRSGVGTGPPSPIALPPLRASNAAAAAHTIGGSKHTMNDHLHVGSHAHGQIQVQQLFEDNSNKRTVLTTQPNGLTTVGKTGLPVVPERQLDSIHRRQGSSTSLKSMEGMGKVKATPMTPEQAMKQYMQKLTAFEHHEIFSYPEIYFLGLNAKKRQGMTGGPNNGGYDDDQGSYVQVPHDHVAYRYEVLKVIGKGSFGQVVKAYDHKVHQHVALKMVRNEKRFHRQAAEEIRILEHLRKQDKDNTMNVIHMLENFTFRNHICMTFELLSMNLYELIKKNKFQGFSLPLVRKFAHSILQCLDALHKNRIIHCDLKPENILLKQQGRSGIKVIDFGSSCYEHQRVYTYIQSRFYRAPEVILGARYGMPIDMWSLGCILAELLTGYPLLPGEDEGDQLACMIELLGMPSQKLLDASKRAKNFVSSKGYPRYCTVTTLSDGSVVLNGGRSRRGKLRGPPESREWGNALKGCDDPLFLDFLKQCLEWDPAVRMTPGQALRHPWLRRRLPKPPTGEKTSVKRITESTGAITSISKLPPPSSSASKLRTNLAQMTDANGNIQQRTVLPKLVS
To be noted: at 10 µM.

The target in assay [4] is Ephrin type-A receptor 2 (Homo sapiens) (UniProt P29317). Conditions: at 1 µM.
Ephrin type-A receptor 2 (Homo sapiens), sequence (P29317 whole entry): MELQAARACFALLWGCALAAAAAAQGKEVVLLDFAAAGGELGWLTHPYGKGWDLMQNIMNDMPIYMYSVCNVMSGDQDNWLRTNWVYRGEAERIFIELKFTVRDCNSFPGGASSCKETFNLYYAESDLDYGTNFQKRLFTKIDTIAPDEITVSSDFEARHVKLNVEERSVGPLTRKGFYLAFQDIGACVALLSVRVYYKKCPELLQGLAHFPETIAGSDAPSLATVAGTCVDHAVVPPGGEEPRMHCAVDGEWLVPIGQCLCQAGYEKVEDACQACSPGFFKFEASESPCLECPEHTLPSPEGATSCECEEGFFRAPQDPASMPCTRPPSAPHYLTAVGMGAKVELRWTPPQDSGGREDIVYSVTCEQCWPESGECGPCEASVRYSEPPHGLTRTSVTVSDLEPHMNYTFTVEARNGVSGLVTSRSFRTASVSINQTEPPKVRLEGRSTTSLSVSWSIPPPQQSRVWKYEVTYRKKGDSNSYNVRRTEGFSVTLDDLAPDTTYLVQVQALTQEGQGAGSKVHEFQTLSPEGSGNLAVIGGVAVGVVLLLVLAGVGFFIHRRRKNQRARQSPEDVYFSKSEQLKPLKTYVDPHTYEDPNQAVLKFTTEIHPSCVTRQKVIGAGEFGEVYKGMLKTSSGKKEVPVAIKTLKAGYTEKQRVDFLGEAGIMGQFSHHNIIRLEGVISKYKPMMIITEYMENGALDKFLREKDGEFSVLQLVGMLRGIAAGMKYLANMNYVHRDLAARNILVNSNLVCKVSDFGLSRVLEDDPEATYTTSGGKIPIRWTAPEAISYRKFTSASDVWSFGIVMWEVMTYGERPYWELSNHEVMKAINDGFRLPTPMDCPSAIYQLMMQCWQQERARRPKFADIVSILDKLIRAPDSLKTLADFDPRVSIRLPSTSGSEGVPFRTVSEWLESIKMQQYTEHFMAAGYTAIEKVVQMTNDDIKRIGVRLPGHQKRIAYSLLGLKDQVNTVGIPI
For assay [5] the target is unchanged. Conditions: at 10 µM.
For assay [6], the target named is Death-associated protein kinase 2 (Homo sapiens) (UniProt Q9UIK4). To be noted: at 1 µM.
Death-associated protein kinase 2 (Homo sapiens), sequence (Q9UIK4 whole entry, looked up): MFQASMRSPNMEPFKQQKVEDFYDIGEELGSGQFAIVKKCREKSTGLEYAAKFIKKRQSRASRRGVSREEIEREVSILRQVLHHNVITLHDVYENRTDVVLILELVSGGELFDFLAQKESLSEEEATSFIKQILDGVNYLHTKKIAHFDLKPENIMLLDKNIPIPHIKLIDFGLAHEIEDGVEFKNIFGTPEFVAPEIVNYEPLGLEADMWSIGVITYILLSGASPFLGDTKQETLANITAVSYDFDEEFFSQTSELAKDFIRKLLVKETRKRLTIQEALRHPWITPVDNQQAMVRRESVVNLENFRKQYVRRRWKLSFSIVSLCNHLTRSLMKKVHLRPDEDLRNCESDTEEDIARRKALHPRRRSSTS
The target is the same in assay [7]. Conditions: at 10 µM.
In assay [8] the target is T2, Serine/threonine-protein kinase DCLK2 (Homo sapiens) (UniProt Q8N568).
T2 sequence (whole entry): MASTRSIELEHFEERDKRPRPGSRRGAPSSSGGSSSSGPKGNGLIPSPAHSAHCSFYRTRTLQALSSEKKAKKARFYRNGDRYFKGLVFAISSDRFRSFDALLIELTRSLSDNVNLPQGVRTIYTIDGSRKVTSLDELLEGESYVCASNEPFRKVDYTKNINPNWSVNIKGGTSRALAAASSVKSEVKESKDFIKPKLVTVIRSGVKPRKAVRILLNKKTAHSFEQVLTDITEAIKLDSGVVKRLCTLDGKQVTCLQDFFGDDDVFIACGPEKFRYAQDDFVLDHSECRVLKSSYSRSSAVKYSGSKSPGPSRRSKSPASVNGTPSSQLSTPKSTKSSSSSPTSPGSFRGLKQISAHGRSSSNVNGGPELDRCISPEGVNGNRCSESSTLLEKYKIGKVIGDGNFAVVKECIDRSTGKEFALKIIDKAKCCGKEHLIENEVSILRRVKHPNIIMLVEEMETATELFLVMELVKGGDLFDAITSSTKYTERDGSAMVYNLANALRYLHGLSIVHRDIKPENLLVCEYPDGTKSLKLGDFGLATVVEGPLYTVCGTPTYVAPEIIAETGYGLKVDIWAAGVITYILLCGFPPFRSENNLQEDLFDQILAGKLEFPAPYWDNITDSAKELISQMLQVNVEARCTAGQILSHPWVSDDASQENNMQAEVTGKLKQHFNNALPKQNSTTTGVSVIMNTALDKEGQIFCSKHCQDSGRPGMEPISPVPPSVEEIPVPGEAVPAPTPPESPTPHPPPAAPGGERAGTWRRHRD
Conditions: at 1 µM.

For assay [9], the target named is T2, Serine/threonine-protein kinase DCLK2 (Homo sapiens). Conditions: at 10 µM.
The target of assay [10] is T3, Myotonin-protein kinase (Homo sapiens) (UniProt Q09013).
T3 sequence (whole entry): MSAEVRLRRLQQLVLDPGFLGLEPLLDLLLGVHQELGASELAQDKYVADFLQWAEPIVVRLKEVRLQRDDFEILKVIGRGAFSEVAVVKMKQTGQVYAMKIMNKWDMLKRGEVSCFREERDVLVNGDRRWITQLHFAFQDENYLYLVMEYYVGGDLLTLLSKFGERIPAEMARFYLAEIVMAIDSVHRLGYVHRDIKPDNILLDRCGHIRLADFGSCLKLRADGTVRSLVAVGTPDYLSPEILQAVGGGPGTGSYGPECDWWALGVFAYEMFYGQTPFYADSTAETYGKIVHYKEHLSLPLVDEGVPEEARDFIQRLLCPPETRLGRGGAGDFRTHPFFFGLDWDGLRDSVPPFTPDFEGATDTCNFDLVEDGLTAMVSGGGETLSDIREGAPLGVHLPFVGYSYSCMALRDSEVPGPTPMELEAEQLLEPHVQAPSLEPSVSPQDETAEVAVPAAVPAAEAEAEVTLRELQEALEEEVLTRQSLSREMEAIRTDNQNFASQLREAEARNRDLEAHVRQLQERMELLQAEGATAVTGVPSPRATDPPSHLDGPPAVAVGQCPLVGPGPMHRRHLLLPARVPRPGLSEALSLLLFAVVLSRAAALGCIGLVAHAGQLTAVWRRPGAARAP
To be noted: at 1 µM.

Assay [11] concerns the target T3, Myotonin-protein kinase (Homo sapiens). Conditions: at 10 µM.
The target in assay [12] is T4, Serine/threonine-protein kinase 17A (Homo sapiens) (UniProt Q9UEE5).
T4 sequence (whole entry): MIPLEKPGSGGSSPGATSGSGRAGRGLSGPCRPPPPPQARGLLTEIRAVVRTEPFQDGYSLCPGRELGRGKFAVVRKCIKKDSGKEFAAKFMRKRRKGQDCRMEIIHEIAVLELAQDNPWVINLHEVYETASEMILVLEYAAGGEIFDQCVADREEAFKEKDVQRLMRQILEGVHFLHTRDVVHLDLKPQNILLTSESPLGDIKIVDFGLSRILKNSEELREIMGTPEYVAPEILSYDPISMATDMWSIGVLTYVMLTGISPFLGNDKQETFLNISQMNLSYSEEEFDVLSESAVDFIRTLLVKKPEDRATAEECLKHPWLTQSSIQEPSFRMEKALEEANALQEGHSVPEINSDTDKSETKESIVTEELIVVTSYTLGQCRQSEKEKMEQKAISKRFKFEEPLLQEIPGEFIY
Conditions: at 10 µM.

The target in assay [13] is T5, Ephrin type-A receptor 1 (Homo sapiens) (UniProt P21709).
T5 sequence (whole entry): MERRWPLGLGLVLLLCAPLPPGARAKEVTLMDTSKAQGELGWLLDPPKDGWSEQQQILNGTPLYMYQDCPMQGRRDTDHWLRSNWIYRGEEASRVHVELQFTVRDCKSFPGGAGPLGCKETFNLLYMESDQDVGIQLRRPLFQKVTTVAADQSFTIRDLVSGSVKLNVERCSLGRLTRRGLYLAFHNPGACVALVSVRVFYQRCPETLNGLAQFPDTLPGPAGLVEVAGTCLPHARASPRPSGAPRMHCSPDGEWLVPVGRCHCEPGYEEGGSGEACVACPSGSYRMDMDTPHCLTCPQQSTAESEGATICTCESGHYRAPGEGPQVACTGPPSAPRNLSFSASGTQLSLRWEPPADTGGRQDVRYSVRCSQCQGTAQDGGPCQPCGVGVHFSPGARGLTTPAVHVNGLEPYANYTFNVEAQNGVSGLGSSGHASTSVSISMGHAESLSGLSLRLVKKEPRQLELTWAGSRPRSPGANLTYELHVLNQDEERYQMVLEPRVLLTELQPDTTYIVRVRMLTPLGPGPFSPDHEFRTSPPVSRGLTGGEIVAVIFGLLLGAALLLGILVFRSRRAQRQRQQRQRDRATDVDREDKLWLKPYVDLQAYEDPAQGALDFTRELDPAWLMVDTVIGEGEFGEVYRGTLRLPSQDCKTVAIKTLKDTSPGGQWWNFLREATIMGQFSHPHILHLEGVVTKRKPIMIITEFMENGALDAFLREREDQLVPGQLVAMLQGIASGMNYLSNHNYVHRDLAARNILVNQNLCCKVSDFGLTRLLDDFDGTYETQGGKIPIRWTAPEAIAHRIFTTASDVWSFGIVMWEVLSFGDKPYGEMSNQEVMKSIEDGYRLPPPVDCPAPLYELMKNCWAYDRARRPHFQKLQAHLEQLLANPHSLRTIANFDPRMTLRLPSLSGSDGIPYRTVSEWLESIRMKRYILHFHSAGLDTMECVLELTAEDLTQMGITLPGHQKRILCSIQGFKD
Conditions: at 1 µM.

Death-associated protein kinase 1 (Homo sapiens), sequence (P53355 whole entry, looked up): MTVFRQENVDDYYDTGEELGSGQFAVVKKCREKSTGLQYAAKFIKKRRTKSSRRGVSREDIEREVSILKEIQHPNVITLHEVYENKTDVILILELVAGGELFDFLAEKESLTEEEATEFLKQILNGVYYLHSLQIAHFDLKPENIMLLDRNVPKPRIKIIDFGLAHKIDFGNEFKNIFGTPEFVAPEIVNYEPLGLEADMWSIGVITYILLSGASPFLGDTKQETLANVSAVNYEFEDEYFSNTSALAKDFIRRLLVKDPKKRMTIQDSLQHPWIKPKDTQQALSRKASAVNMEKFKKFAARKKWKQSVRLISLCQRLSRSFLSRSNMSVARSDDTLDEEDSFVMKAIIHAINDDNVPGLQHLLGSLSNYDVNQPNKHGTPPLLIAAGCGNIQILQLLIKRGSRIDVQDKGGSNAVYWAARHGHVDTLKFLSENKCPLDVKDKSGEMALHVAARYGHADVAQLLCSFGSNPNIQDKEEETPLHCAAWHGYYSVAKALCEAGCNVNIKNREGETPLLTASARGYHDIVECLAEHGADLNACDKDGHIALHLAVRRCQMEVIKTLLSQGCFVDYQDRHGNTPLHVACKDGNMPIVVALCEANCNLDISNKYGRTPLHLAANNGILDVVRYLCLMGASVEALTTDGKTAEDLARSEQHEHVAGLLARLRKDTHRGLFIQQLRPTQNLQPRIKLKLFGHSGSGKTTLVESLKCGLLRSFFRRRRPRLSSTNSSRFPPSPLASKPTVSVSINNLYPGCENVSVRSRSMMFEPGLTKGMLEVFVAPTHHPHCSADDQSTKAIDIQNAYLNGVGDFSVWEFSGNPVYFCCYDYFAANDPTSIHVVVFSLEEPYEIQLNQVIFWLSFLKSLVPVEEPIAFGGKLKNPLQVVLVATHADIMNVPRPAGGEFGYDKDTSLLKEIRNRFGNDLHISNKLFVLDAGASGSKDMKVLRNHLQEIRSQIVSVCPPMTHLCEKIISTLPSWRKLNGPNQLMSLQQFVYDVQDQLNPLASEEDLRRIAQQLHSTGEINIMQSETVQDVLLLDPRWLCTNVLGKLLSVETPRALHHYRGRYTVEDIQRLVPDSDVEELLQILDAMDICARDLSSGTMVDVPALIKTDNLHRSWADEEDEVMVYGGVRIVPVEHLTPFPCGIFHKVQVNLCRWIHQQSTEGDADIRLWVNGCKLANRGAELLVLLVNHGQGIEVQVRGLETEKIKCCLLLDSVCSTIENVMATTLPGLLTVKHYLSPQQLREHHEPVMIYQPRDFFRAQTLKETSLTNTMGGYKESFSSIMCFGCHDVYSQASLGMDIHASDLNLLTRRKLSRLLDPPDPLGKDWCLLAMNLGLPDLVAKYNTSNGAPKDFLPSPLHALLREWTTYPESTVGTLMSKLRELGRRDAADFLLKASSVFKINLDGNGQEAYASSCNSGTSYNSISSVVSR

As a reminder, the residual activity is the signal under treatment as a percentage of the control signal. For `Cc1cccc(-c2[nH]c(C(C)(C)C)nc2-c2ccc3c(c2)OCO3)n1`, in [1], the residual activity worked out at 79%.

For `CCN(CC)CCCCN1c2ccccc2Oc2ccc(Cl)cc21`, the residual activity in assay [1] amounted to 107%.

As to `CCc1nc(-c2ccc(OC)cc2)[nH]c1-c1ccncc1`, the residual activity in assay [1] stood at 101%; in assay [2], 100%; in assay [3], 34%; in assay [4] it was 105%; in assay [5], 105%.

As to `Oc1c2ccccc2c2c3c(cccc13)N=N2`, the residual activity in assay [1] was determined as 91%.

As for `COc1ccc2c(c[n+](C)c3c4cc5c(cc4ccc23)OCO5)c1OC`, the residual activity turned out to be 94% in assay [1]; 71% in [2]; 99% in assay [6]; 91% in assay [7]; 98% in [8]; 90% in [9]. For the same compound, the residual activity in [10] is 111%; in assay [11] it was 126%; in [12], 77%; in assay [3], 96%; in [13], 94%; in assay [5], 100%.
